Bioassay records from PubChem BioAssay.
Compounds with a hit are over-represented: about 4% of the library has one in this group of screens.
GDH-TPI inh = counter-screen for M. tuberculosis FBA inhibitors: GDH-TPI coupled enzymes | GDH-TPI coupled enzyme counterscreen, NADH absorbance | inhibition, % at 4.8 µM | 1.2% of 360,000 active; in the data active means inhibition above about 30%;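 further: 0% = DMSO wells and 100% = wells lacking the enzyme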
UGM FP inh = inhibitors of M. tuberculosis UDP-galactopyranose mutase; purified UGM, fluorescence polarization probe displacement; inhibition, % at 10 µM; 0.06% of 320,000 active; in the data active means inhibition above about 10%, passing the limit was not always enough; inconclusive means no clear call, values can overlap the other calls
FBA Mtb inh = inhibits M. tuberculosis FBA enzyme; purified M. tuberculosis FBA, fluorescence read-out; inhibition, % at 1 µM; 2.3% of 360,000 active; in the data active means inhibition above about 27%;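 further: 0% = vehicle and 100% = reference inhibitor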
Mtb bLac sens = beta-lactam sensitization of Mtb H37Rv; M. tuberculosis H37Rv growth with meropenem, percent inhibition; inhibition, % at 25 µM; 0.27% of 330,000 active; AID 434955; call rule not given here;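 further: growth measured after seven days incubation then overnight dye step; 0% = bacteria only wells and 100% = bacteria with antibiotic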
Rv3671c protease = inhibitors of M. tuberculosis serine protease Rv3671c | inhibition, % at 5.96 µM | 0.048% of 320,000 active | P9WHR9 | AID 2606; in the data active means inhibition above about 38%;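 further: extracellular domain of Rv3671c used as enzyme; 0% = enzyme with DMSO and 100% = no enzyme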
RecA intein inh = Mtb RecA intein splicing inhibition; AID 2221; 0.75% of 290,000 active; P9WHJ3; inhibition, % (no concentration beside the values); cell-free RecA intein splicing, fluorescence; in the data active means inhibition above about 30%; inconclusive means no clear call, values can overlap the other calls;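 further: 0% = vehicle wells and 100% = reference inhibitor control wells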
Target sequence (P9WHJ3 whole entry, looked up): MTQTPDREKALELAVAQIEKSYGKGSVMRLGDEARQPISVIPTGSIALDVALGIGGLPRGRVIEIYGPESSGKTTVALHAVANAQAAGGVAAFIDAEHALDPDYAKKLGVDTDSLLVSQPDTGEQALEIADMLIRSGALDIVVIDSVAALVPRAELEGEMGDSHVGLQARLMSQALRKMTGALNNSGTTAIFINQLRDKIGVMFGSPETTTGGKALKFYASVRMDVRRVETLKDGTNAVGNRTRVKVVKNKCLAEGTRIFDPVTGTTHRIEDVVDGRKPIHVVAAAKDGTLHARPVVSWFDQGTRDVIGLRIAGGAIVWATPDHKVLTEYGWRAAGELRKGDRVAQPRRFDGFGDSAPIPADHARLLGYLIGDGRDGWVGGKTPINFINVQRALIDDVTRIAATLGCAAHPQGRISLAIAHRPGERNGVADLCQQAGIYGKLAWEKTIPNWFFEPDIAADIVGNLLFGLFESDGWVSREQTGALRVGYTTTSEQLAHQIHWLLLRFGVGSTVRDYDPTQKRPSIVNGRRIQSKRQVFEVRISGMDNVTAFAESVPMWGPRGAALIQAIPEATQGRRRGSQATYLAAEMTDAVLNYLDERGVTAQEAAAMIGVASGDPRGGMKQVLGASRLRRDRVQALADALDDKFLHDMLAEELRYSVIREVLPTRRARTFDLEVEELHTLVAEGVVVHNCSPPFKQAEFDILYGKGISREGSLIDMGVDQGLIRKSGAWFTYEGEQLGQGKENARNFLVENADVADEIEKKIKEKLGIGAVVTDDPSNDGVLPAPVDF
Starred values were filed as active, the others as inactive; i = inactive; ? = inconclusive; / = no result shown; + = active, no number.

SMILES | GDH-TPI inh | UGM FP inh | FBA Mtb inh | Mtb bLac sens | Rv3671c protease | RecA intein inh
C=CCn1c(=NC(=O)c2cccc(N3C(=O)CCC3=O)c2)sc2cccc(OC)c21 | 41.6* | -1.0 | 3.1 | -5.3 | -10.6 | -0.8
Cc1cc(NCCN(C)C)n2nc(-c3cccs3)cc2n1 | 8.7 | -0.5 | 22.4 | 2.1 | 6.3 | -2.3
O=C1OCCN1C(=O)[C@H]1[C@H](c2ccc(Cl)cc2)C(c2cccc(Cl)c2)=NN1c1ccccc1 | 2.5 | 1.7 | 47.9* | 19.6 | -8.7 | -102.5
COc1cc2c(cc1OC)C(C)=NC1(CCCCC1)C2 | 14.7 | -0.8 | 185.7* | -10.5 | -2.4 | -9.9
COc1ccc(/C=N/Nc2cc(C)nc(N3CCOCC3)n2)c(OC)c1 | 47.6* | 0.0 | -2.9 | -5.8 | 5.6 | -1.0
COc1ccccc1N1CCN(CC(=O)c2c(C)n(C)c3ccccc23)CC1 | 8.0 | 3.2 | -4.4 | -6.5 | -3.8 | 0.5
COc1cccc(NC(=O)CSc2nc3scc(C)c3c(=O)[nH]2)c1 | 3.0 | -0.2 | -0.1 | -4.5 | 4.2 | 6.1
Cc1c(CC(=O)O)c(=O)oc2c(C)c(OCc3ccccc3)ccc12 | 10.3 | -1.4 | 14.1 | 5.9 | / | -1.2
Oc1ccc(/C=N/Nc2ncnc3nc[nH]c23)cc1 | 74.0* | -0.6 | -0.7 | -1.7 | 8.8 | -4.8
COc1cc2c(cc1OC)-c1cc(NC3CCCCCC3)nc(=O)n1CC2 | 31.0* | 0.4 | 15.4 | 5.3 | -9.2 | 3.7
CC1(C(=O)NS(=O)(=O)c2ccccc2)CCN1C(=O)Cc1ccccc1Cl (stereo not drawn) | 8.0 | / | 0.3 | / | / | /
COc1ccccc1/C=N/NC(=O)c1nnn(-c2nonc2N)c1-c1cccs1 | 42.9* | -2.7 | 3.6 | -3.3 | -8.0 | -1.0
CN(C)S(=O)(=O)c1cccc(NC(=S)N/N=C/c2ccc(O)c(O)c2O)c1 | 32.1* | / | -4.6 | / | / | 7.7
CN(C)C(CNC(=O)c1cccc(S(=O)(=O)Nc2ccc(SC(F)F)cc2)c1)c1ccccc1 (stereo not drawn) | -1.4 | / | 0.8 | / | / | /
Cc1ccc(Sc2ncccc2C(=O)NCC(c2ccc(F)cc2)N2CCOCC2)c(C)c1 (stereo not drawn) | 1.4 | -0.5 | 1.6 | -0.9 | 2.9 | 2.1
COc1cc2c(cc1OC)-c1nc3ccccc3c(=O)n1C(C)(C)C2 | 39.1* | -1.0 | 5.2 | 90.8 | -11.6 | 2.8
COc1cc(N)c(Cc2nccc3cc(OC)c(OC)cc23)cc1OC | 7.0 | 4.0 | 1.2 | -0.1 | 10.7 | 45.7*
CN(C)C(=O)/C(=C/c1ccc(-c2cccc([N+](=O)[O-])c2)o1)NC(=O)c1ccccc1 | 52.9* | -0.4 | -3.4 | -1.0 | -3.4 | 0.6
Cc1nnc2c3ccccc3c(-c3cccs3)nn12 | 6.8 | / | 11.2 | -4.8 | -3.1 | -0.9
COc1cccc(-c2nnc(-c3ccc(C)o3)o2)c1 | 0.9 | -1.4 | 178.7* | -8.8 | 2.0 | 2.7
O=C(NCCc1ccccc1Cl)C1CCC(=O)N(Cc2ccc(Cl)cc2)C1 (stereo not drawn) | 1.3 | 1.9 | 7.0 | ? | -0.9 | 1.2
Cn1c(=O)c2cc(NC(=S)NC3CCCCC3)ccc2n1Cc1cccc(C(F)(F)F)c1 | 1.8 | / | 15.8 | / | / | /
CC(C)=NNc1nc(-c2ccccc2)cs1 | 1.9 | 3.7 | -0.2 | 1.9 | 2.9 | 0.8
O=C(Cc1c(Cl)cccc1Cl)NCCc1ccc(Cl)cc1 | 3.2 | 0.2 | 0.2 | 5.5 | -1.1 | 4.3
CSc1nnc2c(=O)[nH]c(=O)n(C)c2n1 | 17.9 | / | 3.4 | / | / | /
SMILES | GDH-TPI inh | UGM FP inh | FBA Mtb inh | Mtb bLac sens | Rv3671c protease | RecA intein inh
CCOC(=O)Cn1cc(/C=N/NC(=O)CC#N)c2ccccc21 | 15.9 | -0.1 | -4.2 | 0.8 | 3.4 | 52.2*
CC(=O)N=c1c(C#N)cc2c(=O)n3ccccc3nc2n1CCCOC(C)C | 3.8 | 0.1 | + | -0.3 | -1.6 | -121.2
C[n+]1cccc(C(=O)N/N=C/c2ccc3c(c2)OCO3)c1 | 24.9 | -1.4 | 1.2 | -5.9 | 1.4 | /
COc1cc(OC)c(C(=O)Nc2cc(S(=O)(=O)N3CCOCC3)ccc2N2CCN(C)CC2)cc1OC | 11.1 | / | 1.4 | / | / | /
CC1=CC2=NC(=O)CC(C)(C(=O)N(CC(=O)NC(C)C)C3CCCC3)N2C=C1 (stereo not drawn) | / | 5.4 | / | 1.0 | -1.5 | -1.8
Cc1ccc2nc(N3CCN(C(=O)c4ccco4)CC3)c3nncn3c2c1 | 12.8 | 3.3 | -0.8 | -1.0 | -0.4 | -2.1
O=c1/c(=C/c2ccco2)sc2n1CN(c1ccccc1)CN=2 | 31.7* | -0.8 | -3.3 | 10.9 | 3.0 | 0.9
Cc1c(OCC(=O)N[C@@H](Cc2ccccc2)C(=O)O)ccc2c3c(c(=O)oc12)CCC3 | 11.1 | 1.8 | 25.6 | -14.2 | -0.3 | 5.3
Cc1cc(=O)oc2c(CN3CCN(CCO)CC3)c(O)ccc12 | 11.4 | 1.3 | + | 1.6 | -7.8 | -41.0
CCOC(=O)/C(C#N)=C1\CC2CCC1(C)C2(C)C (stereo not drawn) | 1.2 | 13.1* | 5.1 | -2.9 | 0.7 | -0.8
Cc1ccc(C(=O)N/C(=C/c2ccc(-c3cccc([N+](=O)[O-])c3)o2)C(=O)NC(C)(C)C)cc1 | 21.6 | 3.3 | 5.2 | 10.7 | -7.6 | 1.5
O=C1NC(=O)/C(=C/c2ccccc2OCc2ccccc2)S1 | 31.7* | 2.1 | -1.2 | 7.1 | -6.6 | 14.3
CCCCOC(=O)c1ccc(NC(=O)c2c(Cl)ccc(Cl)c2OC)cc1 | 3.8 | -0.5 | -1.4 | 89.8 | -38.3 | 6.7
Cc1ccccc1Cn1ccc(NC(=O)c2onc(C)c2Cl)n1 | 2.4 | 0.8 | 3.9 | 4.6 | -16.7 | 1.8
Cn1c(=O)c2cc(NC(=O)OCCF)ccc2n1Cc1cccc(C(F)(F)F)c1 | 5.4 | / | 183.1* | / | / | /
O=Cc1ccnc(-c2ccc(OC(=O)c3ccco3)cc2)n1 | -6.3 | 3.6 | 3.3 | 4.2 | 4.3 | 35.6*
CCOC(=O)CCc1c(C)c2ccc(O)cc2oc1=O | 0.6 | -1.6 | + | 2.0 | -8.0 | -28.7
O=C(Nc1ccc(F)cc1)C(c1ccccc1)N1CCN(S(=O)(=O)c2ccc3ccccc3c2)CC1 (stereo not drawn) | 12.4 | 0.1 | 29.8* | 3.3 | -49.0 | -1.8
COc1cc(NC(=O)c2ccco2)c(OC)cc1NC(=O)Nc1ccc(Cl)cc1 | 31.1* | -2.3 | 6.9 | 9.1 | 11.6 | -4.9
O=C1NC2(C=Cc3c(ccc4ccccc34)O2)Oc2ccccc21 (stereo not drawn) | 7.7 | -4.7 | 152.0* | -1.1 | 2.6 | -4.0
COC1=CC2(O)CCCC2=CC1=O (stereo not drawn) | 0.5 | -2.4 | 150.4* | -3.1 | 1.4 | 2.8
COc1ccc(Nc2oc(-c3ccc(Cl)cc3)nc2C#N)cc1 | 28.3 | -0.7 | -1.9 | -2.3 | -1.7 | -1.4
CCc1cc(=O)oc2c(CNCc3ccccc3F)c(O)c(Cl)cc12 | 22.9 | -0.9 | + | -5.3 | -4.5 | -36.5
CCS(=O)(=O)c1nc(S(=O)(=O)c2ccc(C)cc2)c(N2CC(C)CC(C)C2)s1 (stereo not drawn) | 13.7 | 0.7 | -2.3 | 69.5 | -1.5 | -8.3
c1cnn2c(-c3ccc4c(c3)CCO4)cnc2c1 | 4.5 | / | 1.9 | / | / | /
NS(=O)(=O)c1ccc(CNC(=O)CC23CC4CC(CC(C4)C2)C3)cc1 | -7.4 | -1.9 | -0.3 | 8.0 | -6.3 | -0.9
Fc1cccc(/C=N/Nc2ccccn2)c1 | 48.8* | 0.1 | -2.6 | -4.0 | 14.4 | 1.1
